Source: PubChem BioAssay (NCI)
Values joined by “and” are separate entries in the source; they are usually repeats but may differ in a detail not shown here. Equal values may be shown once. This is part of a sample that, as a whole, favours compounds with a hit. Of some 83,000 tested, about 20% had one in any assay.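 Plates (96-well) were seeded with cells, treated with compound at one concentration, and incubated for 48 hours before percent growth was determined.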 Some compounds were tested as several samples or in several runs, with calls that do not always agree. Active and inactive are the calls of the source. The calls were made as follows: active = growth percent below 10; inactive = the rest.

Tested on: MDA-MB-468 breast
Assay: NCI-60 one-dose screen, 48 h (100 = growth as untreated, 0 = no growth, -100 = all killed)
Conditions: 10 µM unless noted

SMILES | growth
COc1ccc(-c2ncnc3c2ncn3C/C=C/CCl)cc1 | -3.89% (active) and 61.5% (inactive)
Cc1nc2sc(C(=O)Nc3cccc4c3OCCO4)c(N)c2cc1C(C)O (stereo not drawn) | 3.42% (active)
COc1cccc(-c2nn(-c3ccccc3)cc2-c2ccnc(NCCCN)c2)c1 | 17.4% (inactive)
COC1=CC(c2ccc[nH]2)=N/C1=C\c1[nH]c(C)c(CC(=O)OCc2ccccc2)c1C | -24.6% (active)
O=C(NC1CCCCC1)OCc1c(COC(=O)NC2CCCCC2)c(-c2ccc(Cl)c(Cl)c2)n2c1CCC2 | -61.7% (active)
O=C(/C(=C\c1ccc([N+](=O)[O-])cc1)S(=O)Cc1ccc(Cl)cc1)c1ccc(Cl)cc1 (stereo not drawn) | 74% (inactive)
COc1ccc(-c2nc3ccc(-c4nnc(SCC(=O)Nc5ccc(C(C)=O)cc5)o4)cc3[nH]2)cc1 | 109% (inactive)
O=C1/C(=C\c2ccc(Cl)cc2)CN(C(=S)Nc2ccccc2)C/C1=C\c1ccc(Cl)cc1 | -64.4% (active)
C=C1C(=O)O[C@H]2[C@H]1CC/C(C(=O)NCCCCCNC(=O)/C1=C/CC[C@@]3(C)O[C@H]3[C@H]3OC(=O)C(=C)[C@@H]3CC1)=C\CC[C@@]1(C)O[C@@H]21 | 94.9% (inactive)
COc1ccc(-c2cc(-c3ccc(Cl)cc3)nc(SCCCCCCC(=O)NO)n2)cc1 | 12.7% (inactive)
COS(=O)(=O)c1ccc(Br)cc1 | 102% (inactive)
CCNC(=O)OCCc1c2ccccc2nc2ccccc12 | 108% (inactive)
O=C(/C(=C/c1cccc([N+](=O)[O-])c1)c1ccccc1)c1ccccc1 | 38.2% (inactive)
